The results in this text go back to PubChem BioAssay.

Active and inactive are the calls of the source. Unless noted, no rule for the calls is given here.

The nature of assay [1]: resazurin metabolic signal in HepG2 cells – cell-based, resazurin fluorescence, 24 h, PK04 Diversity Set, profiling panel (AID 1172). The following applies: HepG2 viability, higher = more signal.
Assay [2] in a line: budding yeast growth changes without added modifier – OD600, strain BY4716, 24 h, basal condition, primary screen (AID 1173). The following applies: S. cerevisiae BY4716 growth, OD600, 24 h; higher = more signal, called active from +8 up or from −8 down.
The nature of assay [3]: viability profiling in MM1S myeloma cells – cell-based, resazurin fluorescence, basal, 24 h, PK04 Diversity Set, profiling panel (AID 1174).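 Also: MM1S multiple myeloma cell line.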 The following applies: higher = more signal, called active from +8 up or from −8 down.
For assay [4], the target named is Dihydroorotate dehydrogenase (quinone), mitochondrial (Plasmodium falciparum (isolate 3D7)) (UniProt Q08210). As to the kind of experiment: inhibition of P. falciparum DHODH – biochemical, C-terminal His tag, absorbance 600 nm, primary screen (AID 1175).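 Also: recombinant parasite enzyme with a five histidine tag at its C terminus.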 Particulars: PfDHODH enzyme, DCIP absorbance 600 nm; higher = more signal, called active from +8 up or from −8 down.

The nature of assay [5]: inhibition of PAO1 biofilm formation – strain PAO1, LB-PBS medium, absorbance 600 nm, primary screen (AID 1176). Particulars: P. aeruginosa PAO1 growth/biofilm, A600, 12 h; higher = more signal.
Assay [6] can be described thus: growth modulation of vineyard yeast isolate – strain RM11-1a, OD600, basal, 24 h, primary screen (AID 1177).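 Also: cultures grown under basal conditions with no added stressor.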 The following applies: S. cerevisiae RM11-1a growth, OD600, 24 h; higher = more signal, called active from +8 up or from −8 down.
Assay [7] in a line: growth of efflux-deficient E. coli DRC39 – strain DRC39, OD650, 24 h, E. coli filamentation inducers, primary screen (AID 1178).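 Also: growth measured as culture turbidity by optical density at 650 nm.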 The following applies: E. coli DRC39 acrAB, higher = more signal, called active from +8 up or from −8 down.
Assay [8] is described as follows: growth of efflux-deficient E. coli DRC39 – strain DRC39, OD650, 48 h, E. coli filamentation inducers, primary screen (AID 1179).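 Also: screen aims at cell division blockers that make cells filament.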 Particulars: E. coli DRC39 delta-acrAB growth, higher = more signal, called active from +8 up or from −8 down.
The nature of assay [9]: viability profiling in RPMI8226 myeloma cells – cell-based, resazurin fluorescence, basal, 24 h, PK04 Diversity Set, profiling panel (AID 1180).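 Also: RPMI8826 multiple myeloma cell line at 5000 cells per well.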 The following applies: higher = more signal.
In assay [10] the target is E3 ubiquitin-protein ligase XIAP (Homo sapiens) (UniProt P98170). As to the kind of experiment: small molecules binding XIAP protein – biophysical, small-molecule microarray, fluorescence 635 nm, primary screen (AID 1181).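 Also: score merges 667 nm emission and signal to noise over triplicate slides.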 Particulars: higher = more signal.
Assay [11] has as its system XIP peptide (Xip251-270) binding. As to the kind of experiment: XIP fragment 251-270 binding compounds – biochemical, small-molecule microarray, fluorescence 635/667 nm, 0.1 µg/mL protein, primary screen (AID 1182). Particulars: fluorescent protein binding, 635 nm, higher = more signal, called active from +8 up or from −8 down.
The subject of a further assay is XIP peptide (Xip251-270). As to the kind of experiment: compounds binding XIP fragment 251-270 – biochemical, small-molecule microarray, fluorescence 635/667 nm, 0.5 µg/mL protein, primary screen (AID 1183). Particulars: fluorescence 635 nm, higher = more signal.
A short description of assay [12]: blood-stage malaria parasite viability loss – strain 3D7, DAPI fluorescence, 100 nL, primary screen (AID 1184).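 Also: parasites grown inside human red blood cells in medium with human serum.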 The following applies: P. falciparum 3D7 growth, 3 d, higher = more signal.
Assay [13] addresses Homeobox protein Hox-A13 (Mus musculus) (UniProt Q62424). As to the kind of experiment: disruptors of Hoxa13 oligonucleotide interaction – biochemical, fluorescence polarization, labeled oligonucleotide, primary screen (AID 1185). Particulars: Hoxa13:DNA binding, 15 min, higher = more signal, called active from +8 up or from −8 down.
A short description of assay [14]: blockers of DNA damage checkpoint Chk1 activation – imaging, HeLa, hydroxyurea, phospho-Chk1 antibody, percent positive cells, primary screen (AID 1186). Particulars: hydroxyurea-induced phospho-Chk1 immunofluorescence imaging, higher = more signal.
A short description of assay [15]: blockers of DNA damage checkpoint Chk1 activation – imaging, HeLa, hydroxyurea, phospho-Chk1 nuclear intensity, primary screen (AID 1187). The following applies: hydroxyurea-induced phospho-Chk1 immunofluorescence imaging, higher = more signal.

Sequence of E3 ubiquitin-protein ligase XIAP (Homo sapiens) (P98170 whole entry, looked up, the tested form may be a part): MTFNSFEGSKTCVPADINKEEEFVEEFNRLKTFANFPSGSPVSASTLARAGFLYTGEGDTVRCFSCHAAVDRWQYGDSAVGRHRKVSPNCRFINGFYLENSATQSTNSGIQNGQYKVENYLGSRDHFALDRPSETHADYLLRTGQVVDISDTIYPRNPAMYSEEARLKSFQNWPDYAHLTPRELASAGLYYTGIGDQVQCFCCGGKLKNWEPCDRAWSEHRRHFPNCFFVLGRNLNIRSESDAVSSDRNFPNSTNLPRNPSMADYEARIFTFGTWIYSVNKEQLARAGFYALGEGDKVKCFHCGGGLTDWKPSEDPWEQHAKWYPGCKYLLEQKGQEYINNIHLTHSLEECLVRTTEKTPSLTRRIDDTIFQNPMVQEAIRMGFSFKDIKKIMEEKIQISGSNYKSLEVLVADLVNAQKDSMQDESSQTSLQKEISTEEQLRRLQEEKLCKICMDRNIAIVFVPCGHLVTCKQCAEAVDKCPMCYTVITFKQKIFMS
Sequence of Homeobox protein Hox-A13 (Mus musculus) (Q62424 whole entry, looked up): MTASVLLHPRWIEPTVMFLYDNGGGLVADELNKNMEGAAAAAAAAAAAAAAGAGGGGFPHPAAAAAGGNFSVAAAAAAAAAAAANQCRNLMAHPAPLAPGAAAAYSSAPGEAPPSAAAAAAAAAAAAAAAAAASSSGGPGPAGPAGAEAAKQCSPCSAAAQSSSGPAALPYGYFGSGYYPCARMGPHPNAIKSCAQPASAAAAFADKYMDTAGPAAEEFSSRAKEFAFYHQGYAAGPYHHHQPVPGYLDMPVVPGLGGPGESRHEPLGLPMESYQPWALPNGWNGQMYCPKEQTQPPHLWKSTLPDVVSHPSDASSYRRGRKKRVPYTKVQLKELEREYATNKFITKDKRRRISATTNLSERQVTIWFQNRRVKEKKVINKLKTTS
Sequence of Dihydroorotate dehydrogenase (quinone), mitochondrial (Plasmodium falciparum (isolate 3D7)) (Q08210 whole entry, looked up): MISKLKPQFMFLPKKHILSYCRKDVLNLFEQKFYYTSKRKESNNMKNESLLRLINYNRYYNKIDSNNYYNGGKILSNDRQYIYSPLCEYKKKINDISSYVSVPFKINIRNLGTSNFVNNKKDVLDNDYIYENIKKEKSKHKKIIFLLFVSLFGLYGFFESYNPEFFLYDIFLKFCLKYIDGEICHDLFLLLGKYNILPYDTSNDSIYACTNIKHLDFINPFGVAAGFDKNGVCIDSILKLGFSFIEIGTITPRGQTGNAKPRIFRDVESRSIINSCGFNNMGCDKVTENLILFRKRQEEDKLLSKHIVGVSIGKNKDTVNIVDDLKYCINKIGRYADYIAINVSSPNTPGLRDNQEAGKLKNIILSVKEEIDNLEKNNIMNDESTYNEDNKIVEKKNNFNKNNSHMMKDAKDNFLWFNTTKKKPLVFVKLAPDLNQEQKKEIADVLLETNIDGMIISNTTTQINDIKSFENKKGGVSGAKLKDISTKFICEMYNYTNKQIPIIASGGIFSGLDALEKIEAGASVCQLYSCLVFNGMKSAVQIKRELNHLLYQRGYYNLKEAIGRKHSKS

In the case of `C=CCC(OC(C)=O)[C@@H]1[C@@H](N(Cc2cccc3ccccc23)C(=O)c2cccc3ccccc23)c2cc(OCCCO)ccc2N1C(=O)c1ccc2ccccc2c1` (some centres undefined), the z-score in [1] was 0.628; in assay [2], -0.775 (inactive); in [3], 0.62 (inactive); in [5] it was -1.44 (inactive); in [6], -0.646 (inactive); in assay [7] it was 0.745 (inactive). Besides, the z-score in assay [8] is 0.386 (inactive); in assay [9], -0.0722; in assay [12], -2.41; in assay [13], -1.18 (inactive); in [14], -0.534 (inactive); in [15], -0.158 (inactive). The composite z-score in assay [4] was -0.29 (inactive); in assay [10], -0.179; in assay [11] it was 0.25 (inactive); in the assay on XIP peptide (Xip251-270) it was 0.012.
Take `CN(C)C(=O)[C@@]1(Cc2ccccc2N=[N+]=[N-])N=C(c2ccc(OCCCO)cc2)O[C@H]1c1ccccc1`: the z-score was 0.329 in assay [1]; -1.23 (inactive) in [2]; -3.18 (inactive) in assay [3]; 0.274 (inactive) in assay [5]; 0.751 (inactive) in assay [6]; -0.105 (inactive) in [7]. Also, the z-score in assay [8] is -1.1 (inactive); in [9], -3.04; in assay [12], -2.19; in assay [13] it was -4.9 (inactive); in [14] it was -0.279 (inactive); in assay [15], -0.303 (inactive). Moreover, the composite z-score in [4] was 0.346 (inactive); in assay [10], 0.102; in [11], 1.47 (inactive); in the assay with XIP peptide (Xip251-270), 0.821.
On to `COC(=O)C(CC#Cc1ccc2c(c1)[C@]1(C(=O)N2)[C@H](C(=O)Nc2nc3ccccc3s2)[C@H]2C(=O)O[C@H](c3ccccc3)[C@H](c3ccccc3)N2[C@@H]1c1ccc(OCCO)cc1)C(=O)OC`, for which the z-score in [1] is 0.885; in [2] it was -0.0399 (inactive); in [3], 0.973 (inactive); in assay [5] it was 3.52 (inactive); in [6], -0.367 (inactive); in assay [7] it was 0.776 (inactive). Besides, the z-score in assay [8] was 1.42 (inactive); in assay [9], -2.38; in assay [12], -2.1; in assay [13] it was 0.713 (inactive); in [14] it was 0.0974 (inactive); in [15] it was 0.531 (inactive). The composite z-score in assay [4] is -3.07 (inactive); in assay [10], -0.0391; in assay [11] it was 3.13 (inactive); in the assay with XIP peptide (Xip251-270) it was 0.771.
With `COC(=O)[C@@]1(Cc2ccccc2CN=[N+]=[N-])N=C(c2ccc(OCCCO)cc2)O[C@H]1c1ccccc1CN=[N+]=[N-]`, the z-score was -1.67 in assay [1]; 1.66 (inactive) in [2]; -4.85 (inactive) in [3]; 2.8 (inactive) in [5]; 2.88 (inactive) in assay [6]; 1.53 (inactive) in assay [7]. Moreover, the z-score is -0.47 (inactive) in assay [8]; -4.32 in assay [9]; -2.2 in [12]; 0.87 (inactive) in assay [13]; -0.598 (inactive) in [14]; -0.223 (inactive) in assay [15]. In addition, the composite z-score in assay [4] was 2.46 (inactive); in [10] it was -0.113; in assay [11], 0.192 (inactive); in the assay on XIP peptide (Xip251-270), 0.723.
As for `C=C(COC)/C(=C/C[C@@H](OC(C)=O)c1ccc(CO)o1)c1cc(C(=O)OC)ccc1OC`, the z-score in [1] was -0.0453; in assay [2], 0.196 (inactive); in assay [3], -0.216 (inactive); in assay [5], 0.637 (inactive); in assay [6] it was 0.317 (inactive); in assay [7], 0.65 (inactive). In addition, the z-score was 0.638 (inactive) in assay [8]; 0.205 in assay [9]; 0.0394 in assay [12]; -4.84 (inactive) in assay [13]; -1.06 (inactive) in [14]; -1.26 (inactive) in assay [15]. The composite z-score in [4] was -0.0894 (inactive); in [10] it was -0.173; in assay [11] it was 0.824 (inactive); in the assay on XIP peptide (Xip251-270) it was 0.147.
In the case of `CN1C(=O)C2C=CC(C(O)c3cc(C(F)(F)F)cc(C(F)(F)F)c3)N(NC(=O)OC(C)(C)C)C2C1=O` (centres undefined), the z-score in assay [1] is -0.725; in [2], -0.752 (inactive); in assay [3], -0.117 (inactive); in [5], -0.379 (inactive); in [6] it was 0.215 (inactive); in assay [7], -0.676 (inactive). The z-score in assay [8] was -1.22 (inactive); in assay [9], 0.349; in assay [12], -1.32; in assay [13] it was -5.04 (inactive); in [14], 0.0279 (inactive); in assay [15], 0.275 (inactive). For the same compound, the composite z-score in assay [4] was -0.251 (inactive); in [10], 0.394; in assay [11], 1.07 (inactive); in the assay with XIP peptide (Xip251-270), 0.623.
Regarding `CCOC(=O)C[C@H]1[C@H](OC(=O)c2cc3ccccc3oc2=O)[C@@H](NC(=O)c2ccc3ccccc3c2)c2cc(OCCCO)ccc2N1C(=O)Cc1ccc(OC)cc1`, the z-score in [1] was 0.98; in assay [2], -0.399 (inactive); in assay [3] it was -0.0697 (inactive); in assay [5], -0.304 (inactive); in [6], 0.0085 (inactive); in assay [7], 0.406 (inactive). The z-score was -0.224 (inactive) in [8]; -0.137 in assay [9]; -0.791 in assay [12]; -2.96 (inactive) in assay [13]; 0.204 (inactive) in [14]; -0.322 (inactive) in assay [15]. Also, the composite z-score in assay [4] was 0.0533 (inactive); in [10], -0.169; in assay [11] it was 0.515 (inactive); in the assay with XIP peptide (Xip251-270) it was 0.335.
As for `[N-]=[N+]=NCc1ccccc1[C@@H]1OC(c2ccc(OCCCO)cc2)=N[C@]1(Cc1ccccc1N=[N+]=[N-])C(=O)NCCN1CCOCC1`, the z-score in [1] was -0.591; in assay [2] it was -2.33 (inactive); in assay [3] it was 0.0903 (inactive); in assay [5], 0.385 (inactive); in assay [6], -0.186 (inactive); in [7], 0.191 (inactive). Moreover, the z-score in assay [8] was -0.215 (inactive); in assay [9] it was -0.846; in assay [12], -2.45; in assay [13], -4.64 (inactive); in [14] it was -0.276 (inactive); in assay [15] it was -0.22 (inactive). For the same compound, the composite z-score in [4] was -0.549 (inactive); in assay [10], -0.0826; in assay [11], 0.24 (inactive); with XIP peptide (Xip251-270), 0.878.
As for `COCCOC(=O)N1C(=O)[C@@]2(c3cc(C#Cc4ccc(OC)cc4)ccc31)[C@H](c1ccc(OCCO)cc1)N1[C@H](c3ccccc3)[C@H](c3ccccc3)OC(=O)[C@H]1[C@@H]2C(=O)Nc1nc2ccccc2s1`, the z-score is 1.62 in assay [1]; 1.21 (inactive) in assay [2]; -0.606 (inactive) in [3]; 1.5 (inactive) in assay [5]; 1.56 (inactive) in assay [6]; 0.0318 (inactive) in [7]. The z-score in assay [8] was -0.389 (inactive); in [9], 0.46; in assay [12], -0.817; in [13] it was 1.31 (inactive); in [14] it was -0.007 (inactive); in assay [15] it was 0.254 (inactive). For the same compound, the composite z-score in assay [4] was -1 (inactive); in [10], 0.259; in assay [11], 0.968 (inactive); with XIP peptide (Xip251-270) it was 0.414.
